Results from the supplement of paper PMC6992640.
Where a name gives a salt, the structure may show the parent alone. ± gives the standard deviation of the averaged measurements.

Legend:
Experiment in all cases: cell viability (% of vehicle); higher = less cytotoxic
Conditions in all cases: 10 µM; 72 h
HCI01 = system: HCI01 (cells of a triple-negative basal-like breast cancer xenograft)
HCI03 = system: HCI03 (cells of an ER-positive luminal breast cancer xenograft)
HCI09 = system: HCI09 (cells of a triple-negative luminal androgen receptor type breast cancer xenograft)
HCI11 = system: HCI11 (cells of an ER-positive luminal breast cancer xenograft)
HCI13 = system: HCI13 (cells of an ER-positive luminal breast cancer xenograft)
HCI16 = system: HCI16 (cells of a triple-negative basal-like breast cancer xenograft)
UCD52 = system: UCD52 (cells of a triple-negative basal-like breast cancer xenograft)
WHIM2 = system: WHIM2 (cells of a triple-negative basal-like breast cancer xenograft)
WHIM30 = system: WHIM30 (cells of a triple-negative basal-like breast cancer xenograft)
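Note: PDX cells carrying CMV promoter-driven luciferase, viability read as total photon flux per second by IVIS imaging following D-luciferin, vehicle control 0.1% DMSO.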

Row | Structure (SMILES) | cell viability (HCI01) | cell viability (HCI03) | cell viability (HCI09) | cell viability (HCI11) | cell viability (HCI13) | cell viability (HCI16) | cell viability (UCD52) | cell viability (WHIM2) | cell viability (WHIM30)
1 | NCC(=O)CCC(=O)O [5-Aminolevulinic acid HCl] | 79.2 ± 41 | 132 | 89.9 ± 2.3 | 83.2 | 113 ± 24 | 164 | 82.6 ± 7.6 | 129 ± 24 | 146 ± 6.6
2 | CN1CCCN=C1C=Cc1cccs1.O=C(O)c1cc2ccccc2c(Cc2c(O)c(C(=O)O)cc3ccccc23)c1O [Pyrantel Pamoate] | 82.3 ± 44 | 117 | 114 ± 12 | 101 | 146 ± 13 | 109 | 99.5 ± 12 | 95.8 ± 17 | 130 ± 3
3 | CS(=O)(=O)c1ccc(C2=C(c3ccccc3)C(=O)OC2)cc1 [Rofecoxib] | 127 ± 8.3 | 119 | 84.3 ± 18 | 99.7 | 141 ± 20 | 96.7 | 78.7 ± 10 | 99 ± 6.9 | 84.6 ± 5.8
4 | OCC(O)C(O)C(O)C(O)CO (stereo not drawn) [Sorbitol] | 89.2 ± 28 | 132 | 92.6 ± 8.6 | 84 | 102 ± 3.2 | 111 | 87.63 ± 0.58 | 86.6 ± 8.6 | 83.33 ± 0.53
5 | CN(C)CCOC(C)(c1ccccc1)c1ccccn1.O=C(O)CCC(=O)O (stereo not drawn) [Doxylamine Succinate] | 122 ± 18 | 124 | 101 ± 14 | 101 | 90.5 ± 6.7 | 108 | 94.28 ± 0.33 | 97.4 ± 22 | 103.9 ± 0.48
6 | Cc1nnc(C(=O)NC(C)(C)c2nc(C(=O)NCc3ccc(F)cc3)c(O)c(=O)n2C)o1 [Raltegravir (MK-0518)] | 126 ± 2 | 134 | 97 ± 18 | 116 | 93.4 ± 11 | 118 | 119 ± 20 | 116 ± 15 | 136 ± 7.5
7 | NCCCC(O)(P(=O)([O-])O)P(=O)(O)O.O.O.O.[Na+] [Alendronate] | 89.6 ± 12 | 123 | 85.1 ± 12 | 69.5 | 106 ± 5.1 | 109 | 94.7 ± 19 | 104 ± 5.2 | 97.5 ± 11
8 | CC(C)(Oc1ccc(C2CC2(Cl)Cl)cc1)C(=O)O (stereo not drawn) [Ciprofibrate] | 96 ± 14 | 126 | 94.3 ± 11 | 79.4 | 110 ± 12 | 114 | 96.2 ± 2.9 | 120 ± 3.9 | 127 ± 15
9 | CC(C)NCC(O)COc1cccc2ccccc12.Cl (stereo not drawn) [Propranolol HCl] | 109.73 ± 0.067 | 104 | 100 ± 15 | 84.5 | 97.8 ± 24 | 96.6 | 83.3 ± 4.4 | 83.3 ± 16 | 108 ± 7.8
10 | NS(=O)(=O)Cc1noc2ccccc12 [Zonisamide] | 96.13 ± 0.4 | 136 | 90 ± 5 | 108 | 117 ± 18 | 99.1 | 130 ± 16 | 92.9 ± 7.1 | 129 ± 3.9
11 | Cc1ccc(F)c(NC(=O)Nc2ccc(-c3cccc4[nH]nc(N)c34)cc2)c1 [Linifanib (ABT-869)] | 117 ± 45 | 165 | 54.2 ± 0.96 | 68.7 | 72 ± 2.6 | 120 | 92.18 ± 0.33 | 160 ± 47 | 139 ± 45
12 | C1N2CN3CN1CN(C2)C3 [Methenamine] | 89.3 ± 14 | 127 | 101 ± 14 | 90.8 | 177 ± 29 | 104 | 90.2 ± 4.5 | 91.8 ± 2.4 | 142 ± 4.7
13 | Cc1c(NC(=O)c2cccnc2)c(=O)n(-c2ccccc2)n1C [Nifenazone] | 115 ± 12 | 95.9 | 116 ± 42 | 114 | 103 ± 10 | 122 | 96.7 ± 4.5 | 93.9 ± 16 | 128 ± 6
14 | NCC1OC(OC2C(CO)OC(OC3C(O)C(N)CC(N)C3OC3OC(CN)C(O)C(O)C3N)C2O)C(N)C(O)C1O.O=S(=O)(O)O (stereo not drawn) [Neomycin sulfate] | 90.1 ± 22 | 135 | 91.8 ± 9.7 | 95.9 | 79.9 ± 2.5 | 111 | 92.9 ± 8.6 | 102 ± 7.7 | 95.9 ± 4.7
15 | CC12CCC3=C4CCC(=O)C=C4CCC3C1CCC2(O)CC#N (stereo not drawn) [Dienogest] | 178 ± 40 | 124 | 94.3 ± 2.7 | 82.2 | 170 ± 3.3 | 164 | 92.3 ± 3.2 | 105 ± 6.8 | 139 ± 9
16 | CCCNC(C)C(=O)Nc1c(C)csc1C(=O)OC.Cl (stereo not drawn) [Articaine HCl] | 104 ± 4.9 | 115 | 116 ± 7 | 96.9 | 79.6 ± 10 | 133 | 94.3 ± 5.7 | 104 ± 18 | 129 ± 5.7
17 | CC(=O)OC1CCC2(C)C(=CCC3C2CCC2(C)C(c4cccnc4)=CCC32)C1 (stereo not drawn) [Abiraterone acetate] | 96.7 ± 14 | 87.6 | 65.8 ± 28 | 88.7 | 68 ± 12 | 98 | 62.6 ± 1.9 | 95.5 ± 20 | 117 ± 51
18 | CCOC(=O)c1ccc(N)cc1 [Benzocaine] | 144 ± 13 | 87.2 | 115 ± 14 | 117 | 79.8 ± 1.6 | 134 | 117 ± 8.3 | 142 ± 12 | 140 ± 10
19 | Cc1cc(C)nc(NS(=O)(=O)c2ccc(N)cc2)n1 [Sulfamethazine] | 86 ± 14 | 88.9 | 101 ± 3.9 | 89.6 | 112 ± 6.1 | 114 | 91.9 ± 5.5 | 95.7 ± 21 | 132 ± 1.9
20 | Cc1c(F)cc(C(=O)NC2CC2)cc1-c1ccc(C(=O)NCC(C)(C)C)cn1 [Losmapimod] | 84 ± 16 | 91.4 | 84.4 ± 21 | 60 | 71 ± 2.2 | 81.6 | 58.1 ± 1.8 | 76.5 ± 16 | 101 ± 6.2
21 | CN(C)CCc1c[nH]c2ccc(CS(=O)(=O)N3CCCC3)cc12.O=C(O)CC(O)C(=O)O [Almotriptan Malate] | 105 ± 5 | 132 | 103 ± 6 | 86.5 | 84.8 ± 7.8 | 144 | 87.7 ± 4.3 | 90.6 ± 0.17 | 134 ± 8
22 | CCCCC(=O)N(Cc1ccc(-c2ccccc2-c2nn[nH]n2)cc1)C(C(=O)O)C(C)C (stereo not drawn) [Valsartan] | 112 ± 6 | 118 | 118 ± 24 | 97.2 | 116 ± 24 | 119 | 108 ± 10 | 101 ± 16 | 199 ± 25
